# In PubChem BioAssay:
# Target: Left-right determination factor 2 (Homo sapiens) (UniProt O00292)
# Experiment: LEFTY2 binders on small-molecule microarrays, primary screen, biochemical, small-molecule microarray, 635 nm fluorescence scan (AID 1110)
# Conditions: LEFTY2 binding, higher = more signal
# Left-right determination factor 2 (Homo sapiens), sequence (O00292 whole entry, looked up): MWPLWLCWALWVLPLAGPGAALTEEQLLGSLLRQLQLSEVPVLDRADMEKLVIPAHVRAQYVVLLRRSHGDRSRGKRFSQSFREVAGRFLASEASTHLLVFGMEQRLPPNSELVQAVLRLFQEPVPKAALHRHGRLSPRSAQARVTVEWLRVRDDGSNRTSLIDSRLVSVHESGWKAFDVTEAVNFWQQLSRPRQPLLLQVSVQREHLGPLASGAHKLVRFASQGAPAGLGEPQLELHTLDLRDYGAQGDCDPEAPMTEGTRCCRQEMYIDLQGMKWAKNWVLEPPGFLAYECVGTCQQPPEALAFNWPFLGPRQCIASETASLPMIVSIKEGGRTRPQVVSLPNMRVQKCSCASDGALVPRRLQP
row,SMILES,composite z-score
1,CC[C@H]1C2=C3C(CC[C@H]4C(OCc5ccc(F)cc5C(F)(F)F)OC[C@](C)([C@@H]34)N(C(=O)OC(C)(C)C)C2)C(COC(C)=O)C1COC(C)=O (stereo not given in full),-0.747
2,[N-]=[N+]=NCc1ccccc1[C@H]1OC(c2ccc(OCCCO)cc2)=N[C@@]1(CCS(=O)(=O)c1ccccc1)C(=O)NCCN1CCOCC1,0.0744
3,C=C(CCCC)/C(=C/C[C@@H](OC(C)=O)c1ccc(OCCO)cc1)c1cc(C(=O)OC)ccc1OC,-0.103
4,O=C1C2C=CC(C(O)c3ccccn3)N(Nc3ccc([N+](=O)[O-])cc3)C2C(=O)N1c1ccccc1 (stereo not given),0.335
5,CCN1C(=O)C2CC(=O)C3C(CN(S(=O)(=O)c4ccc(C)cc4)C3c3ccc(C)cc3)C2C1=O (stereo not given),0.015
6,COC(=O)C1=CC(CCCO)=CC(c2ccc(CN3CCCC3)cc2)N(C)C=C1C(=O)OC (stereo not given),0.0465
7,CCOC(=O)C[C@H]1[C@H](OC(=O)c2cc3ccccc3oc2=O)[C@@H](NC(=O)c2ccc(-c3ccccc3)cc2)c2cc(OCCCO)ccc2N1C(=O)Cc1ccc(OC)cc1,0.497
8,C=CCNC(=O)[C@H]1[C@@H]2C(=O)O[C@@H](c3ccccc3)[C@@H](c3ccccc3)N2[C@@H](c2ccc(OCCO)cc2)[C@]12C(=O)N(C(=O)OCCOC)c1ccc(C#CCNC(N)=O)cc12,0.716
9,O=C1C[C@@](C(=O)NCC(F)(F)F)(c2ccc([N+](=O)[O-])cc2)[C@@H](c2ccc(CO)cc2I)N1CC12CC3CC(CC(C3)C1)C2,0.0604
10,COc1cc2c(cc1O)C(C)N(Cc1sc3ccccc3c1Cl)CC2 (stereo not given),-1.41
11,CCCCCCCCCCC(O)C1C=CC2C(=O)N(C)C(=O)C2N1Nc1ccccc1 (stereo not given),-2.42
12,COC(=O)[C@@]1(Cc2ccccc2)[C@H]2c3cc(C(=O)N(C)C)n(Cc4ccc(Cl)c(C(F)(F)F)c4)c3C[C@H]2CN1C(=O)c1ccccc1,0.533
13,COC(=O)[C@@]1(Cc2ccc(F)cc2)[C@H]2c3cc(C(=O)N4CCCC4)n(CCc4c[nH]c5cc(F)ccc45)c3C[C@H]2CN1C(=O)c1ccccc1,0.119
14,C=CCNC(=O)[C@@H]1[C@H]2C(=O)O[C@H](c3ccccc3)[C@H](c3ccccc3)N2[C@H](c2ccc(OCCO)cc2)[C@@]12C(=O)Nc1ccc(C#CC3=CCCCC3)cc12,0.413
15,C=CCOC(=O)[C@H]1[C@@H]2C(=O)O[C@@H](c3ccccc3)[C@@H](c3ccccc3)N2[C@@H](c2ccc(OCCOC(=O)[C@H]3C[C@H]4C(=O)NCC(=O)N4[C@H]3c3ccc(O)cc3)cc2)[C@]12C(=O)Nc1ccccc12,0.506
16,CO[C@H]1O[C@H](CO)[C@@H](OC(=O)Nc2cccc(F)c2)[C@H](OC(=O)c2cc3ccccc3[nH]2)[C@H]1OC(=O)c1cc2ccccc2[nH]1,0.0416
17,O=C1O[C@@H](c2ccccc2)[C@@H](c2ccccc2)N2[C@@H](c3ccccc3OCCO)[C@]3(C(=O)Nc4ccc(C#CC5(O)CCCCCC5)cc43)[C@@H](C(=O)N3CCCCCCC3)[C@H]12,1.87
18,CCCCCCc1nc(Cc2cc(OC)c(OC)c(OC)c2)c(C)c2c1[Si](C(C)C)(C(C)C)OC2,0.0746

row,SMILES,composite z-score
1,[N-]=[N+]=NCc1ccccc1[C@H]1OC(c2ccc(OCCCO)cc2)=N[C@@]1(CCS(=O)(=O)c1ccccc1)C(=O)O,-0.266
2,COc1ccc(NN2C(C(O)c3ccc(F)cc3)C=CC3C(=O)N(C4CCCCC4)C(=O)C32)cc1 (stereo not given),0.14
3,CC1C2C(CCCO)=CC(C3C(=O)N(C)C(=O)C23)N1Cc1cccc(OC(F)(F)F)c1 (stereo not given),0.101
4,CCOC(=O)C1=C[C@@H](C(C)(C)C)N(S(=O)(=O)c2ccc(C)cc2)[C@H]1c1ccc(OC)cc1,0.535
5,Cc1ccc(N2C(=O)c3ccccc3[C@@H](C(=O)NCCN3CCOCC3)[C@@H]2c2ccc(CO)cc2)nc1,-1.29
6,O=C(N1CCOCC1)[C@]1(CCS(=O)(=O)c2ccccc2)N=C(c2ccc(OCCCO)cc2)O[C@@H]1c1ccccc1,-0.685
7,C=CCC(OC(C)=O)[C@@H]1[C@@H](N(Cc2ccc(-c3ccccc3)cc2)C(=O)Cc2ccc(OC)cc2)c2cc(OCCCO)ccc2N1C(=O)Cc1ccc(OC)cc1 (stereo not given in full),0.055
8,C=C(COC)C(=O)CC[C@H](OC(C)=O)c1ccccc1OCCO,-0.0181
9,COc1cc(CO)cc(I)c1O[C@H]1C=C(C(=O)NCCO)C[C@@H](N(CCN2CCOCC2)C(=O)C2CCCO2)[C@@H]1O (stereo not given in full),0.445
10,CC(C)(C)OC(=O)CC[C@@]1(C(N)=O)N=C(c2ccc(OCCCO)cc2)O[C@@H]1c1ccccc1CN=[N+]=[N-],-0.0243
11,[N-]=[N+]=NCc1ccccc1[C@H]1OC(c2ccc(OCCCO)cc2)=N[C@@]1(Cc1ccccc1N=[N+]=[N-])C(=O)N1CCOCC1,-0.267
12,CN(C)CCCCCCNC(=O)[C@@H]1C[C@@H]2C(=O)N[C@@H](CCCC[N+](C)(C)C)C(=O)N2[C@@H]1c1cccc(OCCO)c1,-1.28
13,CCCCC(=C=CC[C@@H](O)c1ccccc1OCCO)C[C@@H](O)c1ccccn1,-0.139
14,CC1C2C(CCCO)=CC(C3C(=O)N(C(N)=O)C(=O)C23)N1Cc1cccc(OC(F)(F)F)c1 (stereo not given),0.246
15,C=CCC(OC(C)=O)[C@@H]1[C@@H](N(Cc2ccc(-c3ccccc3)cc2)C(=O)Cc2ccc(OC)cc2)c2cc(OCCCO)ccc2N1C(=O)c1ccc2ccccc2c1 (stereo not given in full),0.215
16,COc1cc(Cc2cc3c(c(-c4ccccc4)n2)[Si](C(C)C)(C(C)C)OC3)cc(OC)c1OC,0.363
17,O=C1N(Cc2ccccc2)Cc2ccccc2C[C@@]12COC(c1ccc(OCCCO)cc1)=N2,-0.0607
